An excerpt weighted towards active compounds, which were near 12% of everything screened.
PLK1 PBD inh: blocks phosphopeptide binding to human PLK1 polo-box domain; P53350; Potency, µM, inactives show max response, negative = inhibition, hits mostly inhibitors; Plk1 PBD binding of FITC phosphopeptide, fluorescence polarization; AID 720504; hit rate 2.8% among 360,000; also: series mostly up to about 57 µM; % is scaled to controls: 0 for no effect and ±100 for the full control effect; nearly all actives have a fitted effect of over 65% in size
HP1b binding inh: blocks HP1-beta chromodomain binding to methylated histone tails; P83916; AlphaScreen HP1-beta / biotin-H3K9me3 peptide binding; Potency, µM (highest dose often 114 µM), inactives show at the top dose activity change, negative = inhibition, actives largely listed as inhibitors; hit rate 0.56% among 390,000; AID 540317; also: nearly all actives have a fitted effect of over 70% in size
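HP1-beta protein (50 nM final) preincubated 30 min at room temperature with biotinylated H3(1-18)K9me3 peptide (50 nM) in PBS pH 7.4, 0.01% Tween-20, then compound added for 30 min. AlphaScreen streptavidin donor/nickel chelate acceptor beads (10 ug/mL final), 30 min dark, luminescence read.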
G9a block: G9a (human) methyltransferase inhibition; Q96KQ7; G9a H3K9 monomethylation, AlphaScreen, 2 h; Potency, µM (titrated, usually from 102 µM), for inactives: top-dose activity, negative = inhibition, most hits filed as inhibitors; hit rate 8.8% among 350,000; also: % is scaled to controls: 0 for no effect and ±100 for the full control effect; nearly all actives have a fitted effect of over 75% in size
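Chemiluminescent proximity detection of H3K9 monomethylation, read after 10 min bead incubation in the dark. Reaction: 20 nM G9a, 500 nM biotin-H3K9 peptide, 20 uM SAM cofactor, 2 h, room temperature, following 15 min enzyme-compound preincubation.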
BAZ2B inh: blocks human BAZ2B. Q9UIF8. AlphaScreen BAZ2B-H3K14Ac peptide displacement. Potency, µM (highest dose often 114 µM), inactives show at the highest dose activity change, negative = inhibition, most hits filed as inhibitors. hit rate 4.4% among 360,000. AID 504333; also: % is scaled to controls: 0 for no effect and ±100 for the full control effect; nearly all actives have a fitted effect of over 60% in size
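In this displacement format the biotinylated H3(5-23) peptide acetylated at Lys14 serves as ligand at 50 nM, with BAZ2B at 50 nM in PBS pH 7.4 containing 0.01% Tween-20. Donor and acceptor beads are 10 ug/mL final.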
Sfp PPTase inh: Sfp phosphopantetheinyl transferase inhibition; Q9F4F7; Biochemical Sfp PPTase activity, qHTS; Potency, µM, without a hit: largest response in the series, negative = inhibition, actives largely listed as inhibitors; hit rate 3.5% among 310,000;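 also: the enzyme is Sfp with the accession as filed and its product quenches rhodamine fluorescence; 0% = enzyme reaction without inhibitor and -100% = no enzyme wells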
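Fluorescence-quenching assay with 15 nM Sfp, 5 uM rhodamine-CoA and 12.5 uM BHQ-2-labelled ybbR peptide in pH 7.6 Hepes/MgCl2 buffer. Enzyme was pre-incubated with compound for 15 min at room temperature. Rate was taken from the 30-min fluorescence change (525/598 nm).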
JMJD2A Tudor inh: blocks the human JMJD2A Tudor domain | AID 504339 | O75164 | AlphaScreen JMJD2A-Tudor / H3K4me3 peptide binding | Potency, µM (highest dose often 114 µM), for the others: at the top dose activity change, negative = inhibition, actives largely listed as inhibitors | hit rate 4.4% among 390,000; also: % is scaled to controls: 0 for no effect and ±100 for the full control effect; nearly all actives have a fitted effect of over 50% in size
* marks the source's active call; other numbers are inactive results; ? = inconclusive; / = no result shown; ! = not confirmed by another sample; [ ] = dose if it differs, or a comment. Calls follow the shape of the dose curve; as a rule, active = well fitted curve in the direction sought with a large enough effect; inconclusive = small, poorly fitted or top-dose-only effect, or another doubt; inactive = no such curve, though single readings can be large; an effect the other way counts as inactive or inconclusive. Potency is read from the fitted curve at half-maximal effect.

SMILES	PLK1 PBD inh	HP1b binding inh	G9a block	BAZ2B inh	Sfp PPTase inh	JMJD2A Tudor inh
Cc1cccc(N2CCN(S(=O)(=O)c3c(C)[nH]c(=O)[nH]c3=O)CC2)c1C	-11%	10%	40µM*!	-2%	-12%	-14%
COc1ccc(C(=O)CCC(=O)Nc2cc(Cl)c(O)c(Cl)c2)cc1	-19%	32%	-32%[2.33 µM]	-14%	-2%	-32%
CCOc1ccccc1CNC(=O)CCc1c(C)nn(-c2ccc(N3CCCCC3)nn2)c1C	/	18%	-2%[59 µM]	-29%	/	-25%
O=C(NNS(=O)(=O)c1ccc(F)cc1)c1ccccc1F	-2%	29%	26%	-4%	10%	-13%
O=C(O)c1cc(Cl)c2ccccc2c1O	-30%	38%	-4%[59 µM]	-4%	-2%	13%
Cc1c(-c2ccc(Cl)cc2)oc(=O)c2c(N)n(-c3ccccc3)nc12	-6%	5%	-8%[59 µM]	50µM*	-10%	-34%
C=CC[C@]12CCc3ccccc3C1N(c1ccc(C(=O)OCC)cc1)C2=O (stereo not given in full)	-7%	45%	3%[0.501 µM]	13%	/	4%
Cc1ccc(-c2nnn(CC(=O)N(CC(=O)NCc3ccccc3)c3cccc(C)c3C)n2)o1	-3%	2%	3.5µM*	?	25µM*	-31%
CCCN(Cc1cc2ccc(C)cc2[nH]c1=O)C(=O)c1ccccn1	?	-14%	32µM*	3%	?	-20%
COn1c(=O)c(-c2cccs2)[n+]([O-])c2ccccc21	2.1µM*	48%	-2%[12.7 µM]	-21%	-17%	2%
CCOc1ccccc1-c1ccc(C(=O)NCc2ccccc2)o1	-5%	-6%	50µM*	?	3%	?
CCOC(=O)CSc1nc2c(c(-c3ccc(C)o3)c1C#N)CCCC2	-5%	8%	?	-17%	14µM*	10%
CCc1nc2c(OCc3ccc(OC(F)F)cc3)cccn2c1N(C)C(=O)c1ccco1	-1%	/	/	/	/	/
CSc1ccccc1OCc1cc(C(=O)N2CCN(c3ncccn3)CC2)no1	-12%	8%	56µM*	-27%	?	?
Cc1ccc(C(=O)c2oc3ccccc3c2NC(=O)COc2ccccc2Cl)cc1	/	37%	-38%[59 µM]	50µM*	/	-9%
Cc1ccc(CNC(=O)C2(C)CCN2C(=O)Cc2ccc(C(C)(C)C)cc2)cc1 (stereo not given)	3%	/	/	/	/	/
C#CCOCCOCCOCCNc1nc(N2CCN(C(=O)[C@H]([C@@H](C)CC)n3cc(CCCN=C(N)N)nn3)CC2)nc(N2CCN(C(=O)[C@H]([C@@H](C)CC)n3cc(CCCN=C(N)N)nn3)CC2)n1	/	/	20µM*	?	-8%	/
c1cc2c(cc1-c1csc(NNC3=NCCCCC3)n1)OCCO2	19µM*	?	6.3µM*	35µM*	-95%	-26%[11.4 µM]
Oc1ccc(CN2CCCCC2)nc1-c1ccccc1	-5%	41%	0%[59 µM]	-2%	15%	-7%
COc1ccc(NC(=O)CN2CCN(c3ccccc3F)CC2)cc1	-1%	26%	?	-24%	6%	-1%
Cc1ccc(Cc2c(-c3ccc(C#N)cc3)nc3c4ccccc4ccn23)cc1	-2%	/	/	/	/	/
CC1(C)Oc2ccc3ccc(=O)oc3c2/C(=C/NNC(N)=S)C1=O	-11%	-24%	7.1µM*	50µM*	-1%	?
COc1ccc(Cl)cc1NC(=O)C1CCN(c2ncnc3c2nc2n3CCCCC2)CC1	/	26%	-30%[59 µM]	-17%	/	-16%
O=C(c1cc(C(F)(F)F)cc(C(F)(F)F)c1)N1CCC2(CCCN(c3ncccn3)C2)CC1	/	/	7%[12.7 µM]	/	8%	/
CCN(c1ccc(NC(=O)COC(=O)c2cccs2)cc1)C(C)C	-3%	?	11µM*	?	-6%	45µM*
SMILES	PLK1 PBD inh	HP1b binding inh	G9a block	BAZ2B inh	Sfp PPTase inh	JMJD2A Tudor inh
CCCCC(=O)NC(c1cccc([N+](=O)[O-])c1)c1c(OC(C)=O)ccc2ccccc12 (stereo not given)	-1%	-1%	-51%[59 µM]	?	14%	-24%
O=C1CCSC2(C(=O)N(Cc3ccc(F)cc3)c3ccccc32)N1c1cccc(F)c1 (stereo not given)	/	11%	-33%[59 µM]	-1%[57.1 µM]	/	-19%
Cc1ccc(N2C(=O)c3ccccc3C2C(=O)c2ccc(C)c(C)c2O)cc1 (stereo not given)	-13%	?	/	-13%	?	50µM*
c1ccc(-c2nn[nH]n2)c(Nc2cccc3c2CCCC3)c1	/	/	/	/	7%	/
CCOc1ccc(NC(=O)CSc2ncc3c(n2)-c2ccc(Cl)cc2N(Cc2ccccc2)S3(=O)=O)cc1	/	13%	-4%[59 µM]	-1%	/	-5%
O=C(NC(=S)NCc1ccco1)c1cccc(Cl)c1	/	/	71µM*	?	-3%	/
Cc1ccc(/C=C/S(=O)(=O)NCC(=O)OCC(=O)Nc2ccc(C(=O)N(C)C)cc2)cc1	-1%	30%	19%[12.7 µM]	13%	/	-4%
O=C1C2=C(Nc3ccccc3SC2c2ccco2)c2ccccc21 (stereo not given)	?	22µM*	?	35µM*	?	35µM*
COc1ccccc1S(=O)Cc1ccc(C(=O)NC2CCCC2)o1 (stereo not given)	-26%	55%	28µM*	11%	-21%	-11%
CCN(CC)C(=O)c1cccc2nc3ccccc3nc12	?	-7%	0%	-2%	15%	79µM*
COc1cc([C@@H]2c3cc4c(cc3[C@@H](OC3OC5COC(C)OC5C(O)C3O)[C@H]3COC(=O)[C@H]23)OCO4)cc(OC)c1O (stereo not given in full)	/	/	?	/	34%	/
CC(=O)c1cnc2nc(SCc3ccc(Cl)cc3)nn2c1C	-8%	59%	20%	10%	-10%	-5%
Cc1[nH]c2ccccc2c1C(C#N)(C#N)C1C(=O)c2ccccc2C1=O	?	11µM*	-111%[12.7 µM]	7.9µM*	?	13µM*
Cc1c(Br)c([N+](=O)[O-])nn1CCCC(=O)Nc1sc2c(c1C(N)=O)CCC(C)C2 (stereo not given)	-25%	3%	-10%[59 µM]	5%	2%	-13%
CC(=O)c1cccc(NC2c3ncccc3C(=O)N2Cc2ccco2)c1 (stereo not given)	-10%	25%	50µM*	-31%	79µM*	-13%
CC(C)(C)OC(=O)N1CCC(c2c(C(=O)N3CCC(c4ccccc4)C3)cnn2-c2ccc(Cl)cc2)CC1 (stereo not given)	/	21%	-33%[59 µM]	-5%[57.1 µM]	/	-22%
CS(=O)(=O)c1cccc(-c2csc(N3CCC(C(N)=O)CC3)n2)c1	/	27%	-29%[12.7 µM]	-22%	/	-14%
O=C(NN1C(=O)NC2(CCCCC2)C1=O)c1ccc(-c2ccc([N+](=O)[O-])cc2)o1	-19%	1%	79µM*	-29%	10%	-34%
CCOC(=O)c1ccc(NC(=O)c2c(Cl)cc(C)nc2C)cc1	0%	11%	50µM*	-33%	-13%	-11%
O=C(Cc1ccccc1)NC1CCN(C(=O)NCc2ccccc2)CC1	27µM*	-15%	15%[12.7 µM]	5%	21%	0%[11.4 µM]
COC(=O)c1c(NC(=O)Cn2cnc([N+](=O)[O-])n2)sc2c1CCC(C)C2 (stereo not given)	19µM*	?	8.9µM*	-37%	32µM*	?
CCN1CCN(C(=S)c2ccc(OCC(=O)NCc3ccccc3)cc2)CC1	11µM*	-15%	10µM*	-17%	22µM*	-27%
